Compound activity from PubChem.
Rows were chosen to be rich in hits. Some 6.5% of all compounds tested hit in one or more screens of this group.
HCMV inh = human cytomegalovirus inhibition. HFF cells, HCMV-luciferase reporter, 72 h; active compounds read low. AID 1259415. activity change, negative = inhibition, % at 57.5 µM. 410,000 compounds, 4.5% hits; in the data active = activity change below about -60%; inconclusive = no clear call, values can overlap the other calls; inactive = above about -39%
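HFF cells seeded 16 h at 37C, treated with compounds, infected with luciferase-reporter HCMV at MOI 1 PFU/cell; luciferase read at 72 h post infection, normalized to buffer-only and Salinomycin controls.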
Vaccinia Venus = inhibitors of vaccinia virus (Venus reporter); AID 720580; 330,000 compounds, 0.46% hits; Vaccinia virus Venus reporter expression, fluorescence; Potency, µM (series often up to 36.5 µM), without a hit: at the top dose activity change, negative = inhibition, hits mostly inhibitors; calls by dose curve; tested in A549 cells; note: potency is the fitted concentration of half-maximal effect; nearly all actives have a fitted effect of over 30% in size
FMDV inh = antivirals against foot and mouth disease virus. FMDV antiviral cell-based qHTS. 410,000 compounds, 1.2% hits. Potency, µM (titrated, usually from 57.9 µM), for the others: at the top dose activity change, negative = inhibition, actives largely listed as inhibitors. AID 1159524; calls by dose curve; tested in HEK293T cells; note: read-out not given here; potency is the fitted concentration of half-maximal effect; nearly all actives have a fitted effect of over 45% in size
LASV entry inh = blocks Lassa virus binding to or entry into cells. 300,000 compounds, 1.2% hits. Potency, µM (highest dose often 37.9 µM), for the others: top-dose activity change, negative = inhibition, usual class: inhibitors. Lassa virus pseudotype entry inhibition, cell reporter; calls by dose curve; tested in HEK293 cells; note: potency is the fitted concentration of half-maximal effect; nearly all actives have a fitted effect of over 50% in size
Vaccinia mCherry = vaccinia inhibition (mCherry reporter); Potency, µM (top dose mostly 36.5 µM), for inactives: at the top dose activity change, negative = inhibition, hits mostly inhibitors; 310,000 compounds, 0.63% hits; Vaccinia virus mCherry reporter infection, fluorescence; calls by dose curve; tested in A549 cells; note: potency is the fitted concentration of half-maximal effect; nearly all actives have a fitted effect of over 35% in size
Marburg entry inh = blocks Marburg virus binding to or entry into cells; Marburg virus pseudotyped entry inhibition, cell reporter; Potency, µM (titrated, usually from 37.8 µM), inactives show at the top dose activity change, negative = inhibition, usual class: inhibitors; 300,000 compounds, 1.8% hits; AID 540276; calls by dose curve; tested in HEK293 cells; note: potency is the fitted concentration of half-maximal effect
Active calls of the source: *; i = inactive; ? = inconclusive; . = no result given; [ ] = another dose, or the depositor's remark. % is set by controls: 0 for no effect and ±100 for the full control effect.

SMILES | HCMV inh | Vaccinia Venus | FMDV inh | LASV entry inh | Vaccinia mCherry | Marburg entry inh
CN(C)CCCN(C(=O)c1ccc(C(=O)c2ccccc2)cc1)c1nc2cc3c(cc2s1)OCO3 | ? | ? | ? | 11.2µM* | ? | 15.8µM*
CCc1ccc(-n2c(=O)c3c(C)c(C)sc3n(CC(=O)NCc3ccc(C)cc3)c2=O)cc1 | 7.7 | 5.3% | -7.0% | -4.6%[46.1 µM] | -4.5% | 0.9%[46.1 µM]
CC(=O)Nc1ccc(-n2cc(-c3ccccc3)[nH]c2=S)cc1 | 31.6 | -0.3% | 9.8% | . | i | .
COc1cc(-c2nnc3sc(C4CCCCC4)nn23)cc(OC)c1OC | . | 5.62µM* | ? | ? | ? | ?
CCNC(=O)c1c(NC(=O)c2nc(S(=O)(=O)CC)ncc2Cl)sc2c1CCCC2 | -101.2* | 0.2%[7.34 µM] | ? | 7.94µM* | -0.7%[7.34 µM] | 1.7%[46.1 µM]
O=C(C1CCN(S(=O)(=O)c2cccnc2)CC1)N1CCN(c2ccc(Cl)cc2)CC1 | -90.0* | . | ? | . | . | 4.2%
CCN1/C(=C/C=C/C=C/C=C/c2sc3ccccc3[n+]2CC)Sc2ccccc21 | -95.6* | . | 10µM* | . | . | .
Cn1cnnc1SCC(=O)Nc1cc(C(=O)O)cc(C(=O)O)c1 | -0.7 | -7.1% | 5.0% | 12.7%[46.1 µM] | 5.1% | .
CCCCCc1c(-c2ccccc2)ncn1CCc1ccccc1OC | ? | 3.5% | -7.5% | . | -6.3% | .
CC1=NN(c2ccc(C)c(C)c2)C(=O)/C1=C\C=C\c1ccc([N+](=O)[O-])o1 | -88.2* | -2.1% | 12.6µM* | 7.08µM* | i | 3.55µM*
Clc1ccc(CN(Cc2ccccc2)C(c2cccs2)c2nnnn2C2CCCC2)cc1 (stereo not given) | -19.1 | -14.4% | -24.9% | -23.4% | -11.1% | 3.4%[46.1 µM]
Cn1nccc1NC(=O)Nc1cccc(Cl)c1Cl | ? | -0.8% | -8.8% | -28.2% | i | ?
CCN(C(=O)CSc1nc(C)nc2sc(C)c(C)c12)c1ccc(F)cc1 | 16.1 | . | ? | . | . | .
Cc1ccc2c(/C=C/c3ccc(N(C)C)cc3)ccnc2c1 | . | 25.3% | . | . | 13.6% | .
CCOc1ccccc1C(=O)Nc1nc2c(s1)CC(C)CC2 (stereo not given) | 79.0 | -2.1% | 31.2% | -0.2%[46.1 µM] | -3.9% | ?
CCOc1ccc(N(C)S(=O)(=O)c2cc(-c3cc(C)no3)ccc2OC)cc1 | ? | -22.8% | -14.8% | ? | i | .
CC1(C)CC(=O)c2c(O)cc(OCC(=O)Nc3ccc(S(N)(=O)=O)cc3)cc2O1 | -22.2 | -7.6% | ? | . | 7.0% | .
Cc1nn(Cc2ccc(Cl)cc2Cl)c(C)c1NC(=O)CCl | ? | . | 22.4µM* | ? | . | ?
O=C(NCc1nc2ccccc2[nH]1)C1=C[C@@H](C2CCCCC2)C[C@@H](OCc2ccc(CO)cc2)O1 | ? | ? | ? | . | -2.8% | .
CCC(=O)Nc1ccc2nc(SCCOc3ccc(C)cc3OC)sc2c1 | -21.1 | -15.1% | -20.3% | -8.7%[46.1 µM] | -4.4% | ?
CCOC(=O)N1CCN(S(=O)(=O)/C=C/c2ccccc2)CC1 | -10.2 | . | -12.0% | 0.0% | . | ?
Cc1nc(N2CCOCC2)c2c(C(=O)N3CCN(c4cccc(C)c4C)CC3)c(C)oc2n1 | -28.0 | -15.0% | -20.9% | -7.7%[46.1 µM] | -8.7% | .
COc1cccc2c1OCC(C(=O)O)C2 (stereo not given) | -1.8 | -3.0% | -5.2% | -4.1% | -4.7% | ?
COC(=O)C1=C(c2ccc(-c3ccccc3)c(F)c2)C[C@@H]2CC[C@H]1N2C(=O)N1CCCCC1 | -75.1* | ? | ? | . | ? | .
Cc1nc(N)c(C#N)c(-c2cccnc2)c1C | -70.4* | -17.6% | -24.2% | 8.8% | -19.8% | 17.4%
SMILES | HCMV inh | Vaccinia Venus | FMDV inh | LASV entry inh | Vaccinia mCherry | Marburg entry inh
O=[N+]([O-])c1cccc(S(=O)(=O)N2CCN(c3nc(-c4cccs4)nc4ccccc34)CC2)c1 | . | -12.4% | . | . | -7.9% | .
COc1ccccc1NC(=O)Cn1c(O)c(N=NC(=O)c2ccccc2O)c2ccccc21 | -106.8* | . | ? | . | . | .
S=C(N/N=C/c1ccccc1Cl)Nc1cccc(Cl)c1Cl | -65.2* | . | -5.4% | . | . | .
CCN1CCN(CCCNC(=O)c2ccc3c(Cl)c4c(nc3c2)CCCC4)CC1 | -83.2* | 12.6µM* | -17.0% | ? | ? | ?
O=C(N=Nc1c(O)[nH]c2c(Cl)cc(Cl)cc12)c1ccccc1O | -18.8 | . | . | . | . | .
CCSc1ncc(Cl)c(C(=O)Nc2ccccc2OC)n1 | 55.8 | . | -13.0% | . | . | .
NC(=S)N/N=C/c1ccccc1OC(=O)/C=C/c1ccccc1 | -110.1* | . | -20.4% | . | . | .
Cc1ccc(C(=O)c2oc3ccccc3c2NC(=O)c2cc(-c3ccccc3O)n[nH]2)cc1 | -63.0* | -17.4% | -26.2% | -22.5% | -21.5% | -22.8%
Cc1c(C(=O)N2CCCC2)oc2c1-c1nn(CC(=O)NCc3ccccc3F)cc1CC2 | -64.5* | -24.6% | 3.6% | -12.4%[46.1 µM] | -29.5% | .
CSc1nc2nccc(-c3ccc(-c4ccccc4)cc3)n2n1 | -21.2 | -18.2% | -23.8% | ? | . | -19.0%
COc1ccc(NC(=O)c2oc3ccccc3c2NC(=O)Cc2coc3ccc(C)cc23)cc1 | 40.4 | -12.5% | 9.1% | -19.5%[46.1 µM] | -5.6% | 2.0%[46.1 µM]
COc1cc(OC)cc(C(=O)Nc2ccc(-c3nc4cc(C(C)C)ccc4o3)cc2)c1 | ? | ? | -6.8% | -12.9%[46.1 µM] | ? | .
O=c1c2ccccc2nc(/C=C/c2ccc(O)c(O)c2)n1-c1ccccc1 | 77.7 | . | ? | . | . | .
c1ccc(CSc2nnc(-c3ccncc3)o2)cc1 | -73.1* | . | 0.0% | 16.3% | . | ?
